Laboratory results from PubChem BioAssay AID1981 (Southern Research Specialized Biocontainment Screening …, 2009).
Screen size: about 2,200 compounds; about 480 (22%) were called active. How the calls were made is not given here. A selection follows. Potency and affinity values are given separately.

Test: S. Typhimurium GFP fluorescence dose response in modified counterscreen for PhoP regulon inhibitor project (AID 1981);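 further: 0% = induced DMSO wells and 100% = uninduced wells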
Settings: 4 h; series mostly up to 150 µM; inhibition: at the top concentration

Structure (SMILES) | inhibition
CCOC(=O)C1=NNC2(c3ccc(Cl)cc3)C(=O)N(c3cc(C)cc(C)c3)C(=O)C12 (configuration not stated) | -7.93% (inactive)
CCn1nc(C(=O)OC(C(=O)c2c[nH]c3ccccc23)c2ccccc2)c2ccccc2c1=O (configuration not stated) | 39.2% (inactive)
COc1cccc(/C=N/NC(=O)c2ccc(-c3ccccc3)cc2)c1O | 11.6% (inactive)
Cc1ccc(/C=N/NC(=O)Cn2cnc3ccccc32)o1 | -14.7% (inactive)
c1ccc2c(N3CCCCCC3)nc(-c3ccncc3)nc2c1 | 1.68% (inactive)
Brc1ccc(OCCn2ccnc2)cc1 | 11.1% (inactive)
Oc1ccccc1-c1nc(/C=C/c2ccccc2)nn1-c1ccccc1 | -36.1% (inactive)
Cc1cc(C)c(NC(=S)NC(=O)c2ccc(-c3ccccc3)cc2)c(C)c1 | 2.08% (inactive)
CC(C)OC(=O)c1ccc(NC(=O)c2ccccc2)cc1 | -11.2% (inactive)
O=C(Cc1cccs1)N(c1ccccc1)C1C=CS(=O)(=O)C1 (configuration not stated) | -11.7% (inactive)
Oc1[nH]c(=S)sc1/C=C1\C(c2ccccc2)=Nc2ccccc21 | -4.64% (inactive)
Oc1ccc(Br)cc1-c1ccn[nH]1 | -8.94% (inactive)
O=C(CSc1nc2ccccc2[nH]1)Nc1ccc(F)c(F)c1 | -2.94% (inactive)
Cc1ccc(O)c(-c2cc(-c3ccccc3C)[nH]n2)c1 | 15.8% (inactive)
Clc1c(OCCCn2ccnc2)ccc2ccccc12 | -2.83% (inactive)
Cc1ccc(C)n1-c1cc([N+](=O)[O-])ccc1-n1ccnc1 | 1.81% (inactive)
CN(CCO)Cc1csc2ccc(Br)cc12 | 10.8% (inactive)
O=C(Nc1cccc2ccccc12)OC1C=CS(=O)(=O)C1 (configuration not stated) | 0.66% (inactive)
CN(C)C=NC(=O)c1[nH]c2ccc(Cl)cc2c1-c1ccccc1 | -3.96% (inactive)

Structure (SMILES) | inhibition
Cn1cnnc1SCC(=O)Nc1cccc(C(=O)O)c1 | -3.44% (inactive)
Cc1nnc(SC(C)C(=O)Nc2ccc(S(=O)(=O)N3CCCCCC3)cc2)s1 (configuration not stated) | -5.05% (inactive)
CCOC(=O)c1cn(CC)c2cc(N3CCOCC3)c(F)cc2c1=O | -4.83% (inactive)
CCOC(=O)N1CCN(C(=O)c2cn(CC(C)C)c(=O)c3c2c2ccccc2n3C)CC1 | -15.5% (inactive)
N#CC1=C(S)N(c2ccccc2)C(c2ccc(-c3ccccc3Cl)o2)NC1=O (configuration not stated) | 38.9% (inactive)
Cc1ccc(O)c(-c2cc(-c3cccc(F)c3)n[nH]2)c1 | 17.5% (inactive)
Cc1ccc2nc(C)c(CN3CCN(c4ccc([N+](=O)[O-])cc4Cl)CC3)n2c1 | 6.83% (inactive)
O=S(=O)(Nc1ccc(Cc2ccncc2)cc1)c1ccc(Br)s1 | -5.89% (inactive)
Nc1ccc2oc(=O)c3ccccc3c2c1 | 15.3% (inactive)
Nc1ccc2oc3ccc(N)cc3c(=O)c2c1 | 5.55% (inactive)
COc1ccc(-n2ncc(S(=O)(=O)c3ccccc3)c2-c2ccc(Cl)cc2)cc1 | -1.69% (inactive)
COc1ccc2nc(SCC(=O)N(C)C3CCCCC3)c(C#N)cc2c1 | 11.2% (inactive)
CCCn1c(SCC(=O)NCCc2ccccc2)nnc1-c1cccnc1 | -17.2% (inactive)
Cc1ccc(-c2[nH]c(-c3ccc(Cl)cc3)nc2SCC(=O)NCC2CCCO2)cc1 (configuration not stated) | -22.5% (inactive)
S=C(NN=C1C2CC3CC(C2)CC1C3)Nc1ccccc1 | -20.6% (inactive)
Cc1ccc(C(C(=O)NCc2ccco2)N(CCc2ccccc2)C(=O)Cn2nnc3ccccc32)o1 (configuration not stated) | 0.66% (inactive)
O=C(Nc1cccc(-c2cn3cccnc3n2)c1)c1ccco1 | -0.8% (inactive)
Cn1c(NCc2ccccc2O)nc2ccccc21 | -11% (inactive)
N/C(=N\OC(=O)c1ccc(F)cc1)c1nonc1N | -2.93% (inactive)

Structure (SMILES) | inhibition
CNC(=O)c1ccc(-c2ccc(F)cc2)s1 | 3.2% (inactive)
COc1cc(/C=C2/SC(=S)N(CC(=O)Nc3cccnc3)C2=O)cc(OC)c1OC | 0.53% (inactive)
CCCCCCC(=O)N(O)C1CC(=O)N(c2ccc(C)cc2)C1=O (configuration not stated) | 32.2% (inactive)
C=CCNC(=S)NNC(=O)c1cccn(Cc2ccc(Cl)cc2)c1=O | -6.06% (inactive)
Nc1cc(Br)c(N)c(Br)c1 | 3.41% (inactive)
CC(=O)NC1C(c2nc3ccccc3s2)=C(c2ccccc2)C(=O)N1c1ccc(C)cc1 (configuration not stated) | 8.75% (inactive)
CC1Cc2ccccc2N1C(=O)COC(=O)c1ccc(S(=O)(=O)N(C)C)cc1 (configuration not stated) | -8.24% (inactive)
COC(=O)Cc1c(O)ccn(Cc2ccc(F)cc2)c1=O | 2.05% (inactive)
CCc1c(C)c2cc(Cl)c(O)c(CN(C)C)c2oc1=O | -4.76% (inactive)
CC1=CC(C)(C)n2c(O)c(C3=NC(=S)NC3=O)c3cc(OC(=O)c4cccc5ccccc45)cc1c32 | 3.99% (inactive)
N=c1n(CC(=O)c2ccc([N+](=O)[O-])cc2)c2ccccc2n1Cc1ccccc1 | 6.44% (inactive)
Cn1c(=N)n(CC(=O)c2ccc(Br)s2)c2ccccc21 | 3.25% (inactive)
COc1cc(S(=O)(=O)N2CCCCC2)ccc1NC=O | 4.28% (inactive)
NC1=Nc2ccccc2Oc2ccccc21 | 9.55% (inactive)
NC1=NC(=Nc2cccc(Cl)c2)c2ccccc21 | 2.71% (inactive)
c1ccc2c(C3=NNC(=NC4CCCCC4)SC3)c[nH]c2c1 | 22.7% (inactive)
CN(C)S(=O)(=O)Nc1ccc(C(=O)O)cc1 | -3.1% (inactive)
COc1cccc(OCC(O)CN2CCN(c3ccccn3)CC2)c1 (configuration not stated) | 4.43% (inactive)
Cn1c(SCC(=O)NC(=O)c2cccc([N+](=O)[O-])c2)nnc1-c1ccc(F)cc1 | -12.3% (inactive)
